Measured values from PubChem BioAssay AID492973 (The Scripps Research Institute Molecular Screening Center, 2010).
Active and inactive are the calls of the source.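 Rule for the calls: active = inhibition above 50% of the enzyme in parasite cell lysate; inactive = the rest.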

Assay: malaria lysate leucine aminopeptidase inhibition – cell lysate, fluorescence, Plasmodium falciparum lysate, powder samples, late-stage follow-up (AID 492973)
Settings: P. falciparum cell lysate, H-Leu-NHMec fluorescence; at 5 µM; stronger effect = higher value

inhibition, inactive:
CCc1ccc(NC(=O)[C@H]2CC=CC[C@H]2C(=O)O)cc1 22%
CCOc1cccc(-c2cc(=O)[nH][nH]2)c1 43%
CCOC(=O)c1c(NC(=O)[C@@H]2C3CCC(O3)[C@@H]2C(=O)O)sc(C)c1-c1ccc(C)cc1 (some centres undefined) 29%
COc1ccc(-c2cc(=O)[nH][nH]2)cc1OC 8%
N#Cc1c(NC(=O)[C@@H]2C3C=CC(C3)[C@@H]2C(=O)O)sc2c1CCCCC2 (some centres undefined) 30%
CCOc1ccc(NC(=O)Nc2cccs2)cc1 48%

inhibition, active:
Cc1ccc(Nc2nnc(SC3CCOC3=O)s2)cc1 (centres undefined) 57%
CCc1cc2ccc(C)cc2nc1SCC(=O)Nc1cc(OC)c(OC)cc1C(=O)O 69%
COC(=O)c1c(-c2cc(C)ccc2C)csc1NC(=O)[C@@H]1CC=CC[C@@H]1C(=O)O 64%
